In PubChem BioAssay AID1159580 (chemical genetic matrix, 2015):
Where “and” joins values, the source holds several entries; their conditions need not be identical. Identical values can stand only once. The whole screen tested about 5,500 compounds, of which about 2,000 (36%) were called active. Another 18% or so got no clear call; they are omitted. No stated cut-off is given here; in the data, active means normalized growth mostly below about 0.91 (no sharp cut-off); inconclusive means no clear call, values can overlap the other calls; inactive means mostly above about 0.92. The list shows a part of the results.

Assay: chemical genetic growth profiling, strain panel (AID 1159580);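 further: tested at 20 µM; growth read once vehicle control cultures reached saturation at 30 °C; 1 = growth at the plate median or of vehicle wells; lower values mean less growth of the strain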
Conditions: growth OD

Measured: normalized growth

O=C(O)C1CCCNC1 (stereo unspecified)
inactive: S. cerevisiae deletion strains, locus YJR075W, strain HOC1, hits give low values 1.01 | S. cerevisiae deletion strains, locus YKL009W, strain mrt4, hits give low values 1.02 | S. cerevisiae deletion strains, locus YKL068W, hits give low values 1.01 | S. cerevisiae deletion strains, locus YKL085W, strain MDH1 (second series), hits give low values 1.01 | S. cerevisiae deletion strains, locus YKL085W, strain MDH1, hits give low values 1.01 | S. cerevisiae deletion strains, locus YKL160W, strain elf1, hits give low values 1.01 | S. cerevisiae deletion strains, locus YKL190W, strain CNB1, hits give low values 1.01 | S. cerevisiae deletion strains, locus YKR001C, strain vps1, hits give low values 1.01 | S. cerevisiae deletion strains, locus YKR026C, strain gcn3, hits give low values 1.03 | S. cerevisiae deletion strains, locus YKR091W, strain srl3, hits give low values 1.01 | S. cerevisiae deletion strains, locus YLL001W, strain dnm1, hits give low values 1.04 | S. cerevisiae deletion strains, locus YLL026W, hits give low values 1.01 | S. cerevisiae deletion strains, locus YLL041C, strain sdh2, hits give low values 1.02 | S. cerevisiae deletion strains, locus YLR027C, strain aat2, hits give low values 1.02 | S. cerevisiae deletion strains, locus YLR039C, strain RIC1, hits give low values 1.01 | S. cerevisiae deletion strains, locus YLR058C, strain SHM2, hits give low values 1.01 | S. cerevisiae deletion strains, locus YLR102C, strain apc9, hits give low values 1.01 | S. cerevisiae deletion strains, locus YLR113W, strain HOG1, hits give low values 1.05 | S. cerevisiae deletion strains, locus YLR221C, strain rsa3, hits give low values 1.01 | S. cerevisiae deletion strains, locus YLR258W, strain gsy2, hits give low values 1.02 | S. cerevisiae deletion strains, locus YLR262C, strain YPT6 (second series), hits give low values 1.01 | S. cerevisiae deletion strains, locus YLR262C, strain YPT6, hits give low values 1.05 | S. cerevisiae deletion strains, locus YLR268W, strain sec22, hits give low values 1.04 | S. cerevisiae deletion strains, locus YLR320W, strain mms22, hits give low values 1.02 | S. cerevisiae deletion strains, locus YLR330W, strain CHS5, hits give low values 1 | S. cerevisiae deletion strains, locus YLR342W, strain FKS1 (second series), hits give low values 0.997 | S. cerevisiae deletion strains, locus YLR342W, strain FKS1, hits give low values 1.01 | S. cerevisiae deletion strains, locus YLR357W, strain rsc2, hits give low values 1.03 | S. cerevisiae deletion strains, locus YLR370C, strain arc18, hits give low values 1.02 | S. cerevisiae deletion strains, locus YLR371W, strain rom2, hits give low values 1.03 | S. cerevisiae deletion strains, locus YLR384C, strain iki3, hits give low values 1.01 | S. cerevisiae deletion strains, locus YLR418C, strain cdc73, hits give low values 1.05 | S. cerevisiae deletion strains, locus YML016C, strain PPZ1, hits give low values 1.01 | S. cerevisiae deletion strains, locus YML032C, strain rad52, hits give low values 1.04 | S. cerevisiae deletion strains, locus YML120C, strain ndi1, hits give low values 1.01 | S. cerevisiae deletion strains, locus YML124C, strain tub3, hits give low values 1.01 | S. cerevisiae deletion strains, locus YMR058W, strain fet3, hits give low values 1.02 | S. cerevisiae deletion strains, locus YMR078C, strain ctf18, hits give low values 1.03 | S. cerevisiae deletion strains, locus YMR125W, strain sto1, hits give low values 1.02 | S. cerevisiae deletion strains, locus YMR129W, hits give low values 1.03 | S. cerevisiae deletion strains, locus YMR205C, strain PFK2, hits give low values 1.02 | S. cerevisiae deletion strains, locus YMR223W, strain ubp8, hits give low values 1.02 | S. cerevisiae deletion strains, locus YMR231W, strain pep5, hits give low values 1.01 | S. cerevisiae deletion strains, locus YMR263W, strain SAP30, hits give low values 1.01 | S. cerevisiae deletion strains, locus YMR307W, strain GAS1, hits give low values 0.992 and 0.991 | S. cerevisiae deletion strains, locus YNL067W, strain RPL9B, hits give low values 1.01 | S. cerevisiae deletion strains, locus YNL071W, strain lat1, hits give low values 1.02 | S. cerevisiae deletion strains, locus YNL128W, strain TEP1, hits give low values 1.02 and 0.999 | S. cerevisiae deletion strains, locus YNL153C, strain GIM3, hits give low values 1.01 and 1.02 | S. cerevisiae deletion strains, locus YNL175C, strain NOP13, hits give low values 1.02 | S. cerevisiae deletion strains, locus YNL183C, strain NPR1, hits give low values 0.935 | S. cerevisiae deletion strains, locus YNL197C, strain WHI3, hits give low values 1.01 | S. cerevisiae deletion strains, locus YNL209W, strain ssb2, hits give low values 1.02 | S. cerevisiae deletion strains, locus YNL224C, strain SQS1, hits give low values 1.03 | S. cerevisiae deletion strains, locus YNL233W, strain BNI4, hits give low values 1.01 | S. cerevisiae deletion strains, locus YNL248C, strain rpa49, hits give low values 1 | S. cerevisiae deletion strains, locus YNL250W, strain rad50, hits give low values 1.02 | S. cerevisiae deletion strains, locus YNL271C, strain bni1, hits give low values 1.02 | S. cerevisiae deletion strains, locus YNL298W, strain CLA4, hits give low values 1.02 | S. cerevisiae deletion strains, locus YNL307C, strain MCK1, hits give low values 1.03 | S. cerevisiae deletion strains, locus YNL322C, strain KRE1 (second series), hits give low values 1.02 | S. cerevisiae deletion strains, locus YNL322C, strain KRE1, hits give low values 1.01 | S. cerevisiae deletion strains, locus YNR049C, strain mso1, hits give low values 1.02 | S. cerevisiae deletion strains, locus YNR052C, strain pop2, hits give low values 1.02 | S. cerevisiae deletion strains, locus YOL006C, strain TOP1, hits give low values 1.07 | S. cerevisiae deletion strains, locus YOL012C, strain htz1 1.27 | S. cerevisiae deletion strains, locus YOL147C, strain pex11, hits give low values 1.02 | S. cerevisiae deletion strains, locus YOR001W, strain rrp6, hits give low values 1.02 | S. cerevisiae deletion strains, locus YOR061W, strain CKA2, hits give low values 1.01 | S. cerevisiae deletion strains, locus YOR069W, strain VPS5, hits give low values 1 | S. cerevisiae deletion strains, locus YOR070C, strain gyp1, hits give low values 1.02 | S. cerevisiae deletion strains, locus YOR080W, strain dia2, hits give low values 1.02 | S. cerevisiae deletion strains, locus YOR083W, strain WHI5 (second series), hits give low values 1.02 | S. cerevisiae deletion strains, locus YOR083W, strain WHI5, hits give low values 1.01 | S. cerevisiae deletion strains, locus YOR106W, strain vam3, hits give low values 1.01 | S. cerevisiae deletion strains, locus YOR136W, strain idh2, hits give low values 1.02 | S. cerevisiae deletion strains, locus YOR144C, strain elg1, hits give low values 1.02 | S. cerevisiae deletion strains, locus YOR184W, strain ser1, hits give low values 1.04 | S. cerevisiae deletion strains, locus YOR231W, strain MKK1, hits give low values 0.999 | S. cerevisiae deletion strains, locus YOR265W, strain rbl2, hits give low values 1.02 | S. cerevisiae deletion strains, locus YOR270C, strain vph1, hits give low values 1.04 | S. cerevisiae deletion strains, locus YOR290C, strain snf2, hits give low values 1.02 | S. cerevisiae deletion strains, locus YOR316C, strain cot1, hits give low values 1.02 | S. cerevisiae deletion strains, locus YPL051W, strain arl3, hits give low values 1.02 | S. cerevisiae deletion strains, locus YPL055C, strain LGE1, hits give low values 1.03 | S. cerevisiae deletion strains, locus YPL078C, strain atp4, hits give low values 1.03 | S. cerevisiae deletion strains, locus YPL106C, strain sse1, hits give low values 1.01 | S. cerevisiae deletion strains, locus YPL240C, strain hsp82, hits give low values 1.03 | S. cerevisiae deletion strains, locus YPL241C, strain CIN2, hits give low values 1.01 and 1 | S. cerevisiae deletion strains, locus YPL256C, strain CLN2, hits give low values 0.983 | S. cerevisiae deletion strains, locus YPR119W, strain clb2, hits give low values 1.03 | S. cerevisiae deletion strains, locus YPR141C, strain kar3, hits give low values 1.02 | S. cerevisiae deletion strains, locus YPR163C, strain tif3, hits give low values 1.03 | S. cerevisiae deletion strains, locus YPR167C, strain met16, hits give low values 1.03 | S. cerevisiae deletion strains, strain wtn01, hits give low values 1.02 | S. cerevisiae strains, strain wild type, hits give low values 1.01
